PubChem BioAssay AID488969 (Vanderbilt High Throughput Screening Facility, 2010)
Whole data set: some 110,000 compounds, median “z-score” near -0.1, cut for the highest 2% near 2. The full list was thinned out, with the highest values kept by preference. The source made the active and inactive calls.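 Rule for the calls: active = z-score in the third read window above 3 or below -3; inactive = the rest.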

Biological target: Metabotropic glutamate receptor 8 (Rattus norvegicus) (UniProt P70579)
Assay: mGluR8 Gi/Go-coupled signaling modulation – cell-based, rat, thallium flux, HTS, primary screen (AID 488969)
Details: HEK293 rat mGluR8, GIRK (G protein-gated inwardly rectifying potassium channel) thallium flux, FluoZin2; at 10 µM; stronger effect = higher value; submaximal glutamate (EC20) added with thallium

Chain of Metabotropic glutamate receptor 8 (Rattus norvegicus) (P70579 whole entry, looked up): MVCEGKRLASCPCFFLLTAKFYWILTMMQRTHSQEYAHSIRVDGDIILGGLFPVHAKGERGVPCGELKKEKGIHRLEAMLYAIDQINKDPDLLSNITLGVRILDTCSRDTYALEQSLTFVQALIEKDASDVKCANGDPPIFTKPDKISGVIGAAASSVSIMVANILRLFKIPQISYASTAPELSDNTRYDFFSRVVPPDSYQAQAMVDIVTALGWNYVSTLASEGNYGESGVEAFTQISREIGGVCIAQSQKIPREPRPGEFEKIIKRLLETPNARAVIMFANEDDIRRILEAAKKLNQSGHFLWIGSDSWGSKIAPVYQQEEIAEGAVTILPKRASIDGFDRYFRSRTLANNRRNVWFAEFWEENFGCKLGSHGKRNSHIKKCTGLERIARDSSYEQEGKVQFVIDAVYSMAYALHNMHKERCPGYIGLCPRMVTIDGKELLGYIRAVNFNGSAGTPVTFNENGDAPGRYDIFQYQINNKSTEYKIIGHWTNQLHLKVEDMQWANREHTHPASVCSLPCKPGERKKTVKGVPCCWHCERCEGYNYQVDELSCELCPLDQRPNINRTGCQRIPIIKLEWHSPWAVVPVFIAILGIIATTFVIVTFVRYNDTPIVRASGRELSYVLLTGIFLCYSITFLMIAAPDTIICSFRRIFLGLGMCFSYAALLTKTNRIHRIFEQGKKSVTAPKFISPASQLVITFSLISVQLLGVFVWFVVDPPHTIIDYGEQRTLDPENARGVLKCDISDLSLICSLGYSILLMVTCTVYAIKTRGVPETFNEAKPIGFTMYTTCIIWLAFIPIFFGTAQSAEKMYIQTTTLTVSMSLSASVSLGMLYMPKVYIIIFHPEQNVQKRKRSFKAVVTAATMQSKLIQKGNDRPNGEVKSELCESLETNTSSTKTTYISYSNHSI

Going from `CCN(CC)CCCN1C(=O)c2oc3ccccc3c(=O)c2C1c1cccc(OC)c1OC` (stereo unspecified) to `COc1cccc(C2c3c(oc4ccccc4c3=O)C(=O)N2CCCN(C)C)c1OC` (stereo unspecified), the z-score falls from 0.625 to -0.0845.

Going from `CCN(CC)CCCN1C(=O)c2oc3ccccc3c(=O)c2C1c1cc(OC)ccc1OC` (stereo unspecified) to `COc1ccc(OC)c(C2c3c(oc4ccccc4c3=O)C(=O)N2CCCN(C)C)c1` (stereo unspecified), the z-score falls from 0.517 to -0.648.

Compared with `CN(C)CCCN1C(=O)c2oc3ccccc3c(=O)c2C1c1cccs1` (stereo unspecified), `COc1ccc(CCN2C(=O)CC(C(N)=O)SC2=Nc2ccccc2)cc1OC` (stereo unspecified) is lower in z-score: 2.78 for the first, 1.15 for the second.

First: Cn1c(SCC(=O)c2ccccc2F)nnc1C1CC1
Second: Cn1c(Cc2csc(N)n2)nnc1SCC(=O)NCc1ccccc1
The z-score of the first is lower: -0.74 for the first, 0.898 for the second.

Compared with `CCn1c(SCC(N)=O)nnc1-c1ccc(S(=O)(=O)N2CCN(C)CC2)cc1`, `CCOC(=O)Nc1ccc(S(=O)(=O)Nc2cc(C)nc(C)n2)cc1` is higher in z-score: -0.217 for the first, -0.12 for the second.

First: COc1ccc(NC(=O)c2cccc(F)c2)cc1Cl
Second: Cc1ccc(NC(=O)c2cc(N3C(=O)C=CC3=O)ccc2Cl)cc1C
The z-score of the first is lower: -0.393 for the first, -0.0892 for the second.

Compared with `CCc1cccc2c(C(=O)COC(=O)c3ccc(O)cc3)c[nH]c12`, `COC(=O)c1ccccc1NC(=S)NC(=O)c1ccc(C)cc1` is higher in z-score: -0.12 for the first, 2.94 for the second.

Compared with `Cc1ccc(/C=N/NC(=O)c2cccs2)s1`, `O=C(N/N=C/c1cccs1)c1cccs1` is lower in z-score: 1.3 for the first, 0.0886 for the second.

Going from `O=C(Nc1ccc([N+](=O)[O-])cn1)c1cc(-c2cccc(Cl)c2)nc2ccccc12` to `COC(=O)c1ccccc1NC(=S)NC(=O)c1cccc2ccccc12`, the z-score rises from -0.658 to 0.972.

Compared with `O=C(N/N=C/c1c[nH]c2ccccc12)C1CC1(c1ccccc1)c1ccccc1` (stereo unspecified), `S=C1NC(c2ccccc2)=NCN1c1ccccc1` is higher in z-score: -0.618 for the first, 0.145 for the second.

Going from `Cc1ccc(C)n1-c1ccc(C(=O)O)cc1` to `Cc1ccc(C)n1-c1ccc(C(=O)NN)cc1`, the z-score rises from -1.12 to 2.5.

First: CCOC(=O)c1ccc(-n2c(C)ccc2C)cc1
Second: CCOC(=O)c1nnc(-c2ccccc2)nc1Oc1ccccc1Cl
The z-score of the first is higher: -0.201 for the first, -0.346 for the second.

Going from `CCOC(=O)/C(C(N)=NC(C)C)=C(\O)c1ccccc1` to `CC(=O)C1C(c2ccccc2)c2c(n[nH]c2C)CC1(C)O` (stereo unspecified), the z-score rises from 0.0345 to 0.241.

Compared with `CC(C)COC(=O)CCNc1n[nH]c(=O)[nH]c1=O`, `CC(C)COC(=O)CNc1n[nH]c(=S)[nH]c1=O` is higher in z-score: 0.184 for the first, 1.98 for the second.

Going from `CCCCOC(=O)CNc1n[nH]c(=S)[nH]c1=O` to `CCCOc1ccccc1Nc1nnc(C)c(=O)[nH]1`, the z-score rises from 0.182 to 0.409.

First: Nc1cc(=O)nc(SCC(=O)N(C2CCCCC2)C2CCCCC2)n1-c1ccccc1
Second: Cn1c2ccccc2c2c(C(=O)N3CCN(C(=O)c4ccco4)CC3)cn(C3CCCCC3)c(=O)c21
The z-score of the first is lower: -0.245 for the first, -0.126 for the second.

Going from `CCCNC(=O)C(NS(=O)(=O)c1cccc2nsnc12)c1ccccc1` (stereo unspecified) to `CCn1c(SCC(=O)Nc2ccccc2OC)nc2ccccc2c1=O`, the z-score falls from -0.0978 to -0.373.

Compared with `CC1CN(Cc2cc(=O)[nH]c(C3CC3)n2)CC(C)O1` (stereo unspecified), `Cc1nc(CN2CCOCC2)cc(=O)[nH]1` is higher in z-score: -0.155 for the first, 0.197 for the second.

Going from `Cc1cc(NC(=O)C(=O)NCCN2CCN(C(=O)c3cccs3)CC2)ccc1Br` to `Cc1cccc(N2CCN(C(=O)c3ccoc3C)CC2)c1C`, the z-score rises from -0.64 to -0.311.

Going from `COc1cccc(N/C=C(\C#N)c2ccc(OCCCF)cc2)c1` to `COc1ccc(Cn2cnc3sccc3c2=O)cc1`, the z-score falls from 0.135 to -0.167.

First: Cc1ccccc1CCN(C(=O)Cn1nnc2ccccc21)C(C(=O)NC(C)(C)C)c1ccsc1 (stereo unspecified)
Second: COC(=O)c1ccccc1NC(=S)NC(=O)c1ccccc1C
The z-score of the first is lower: 0.0716 for the first, 1.1 for the second.

First: COC(=O)c1ccccc1NC(=S)NC(=O)c1ccc2ccccc2c1
Second: COC(=O)c1ccccc1NC(=S)NC(=O)C1CC1
The z-score of the first is higher: 0.231 for the first, -0.189 for the second.

Going from `O=C(Nc1ccc(Cc2ccncc2)cc1)C1CCC(N2C(=O)C3C4C=CC(C5CC45)C3C2=O)CC1` (stereo unspecified) to `CC(=O)Nc1ccc(S(=O)(=O)NC2(C(F)(F)F)NC(=O)N(C3CCCCC3)C2=O)cc1` (stereo unspecified), the z-score rises from -0.424 to -0.0965.

Going from `CCN(C(=O)CN1CCN(c2ccccc2OC)CC1)c1c(N)n(Cc2ccccc2)c(=O)[nH]c1=O` to `CCN(C(=O)CN1CCN(c2ccccc2)CC1)c1c(N)n(Cc2ccccc2)c(=O)[nH]c1=O`, the z-score falls from 0.391 to -0.349.

Compared with `CC1Cc2ccccc2N1C(=O)CSc1nnc(CNc2ccccc2)o1` (stereo unspecified), `Cc1ccccc1-c1nnc(Cc2ccccc2)o1` is lower in z-score: -0.151 for the first, -0.211 for the second.

Going from `N=c1c(C(=O)NCc2ccco2)cc2c(=O)n3ccccc3nc2n1Cc1ccccc1` to `COc1ccc(CCn2c(=N)c(C(=O)NCc3ccco3)cc3c(=O)n4ccccc4nc32)cc1`, the z-score falls from 1.15 to 0.369.

Compared with `CN(C)c1nc(N)nc(CSc2n[nH]c(-c3ccccc3)n2)n1`, `CSc1nc(C)cc(Oc2ccc(OCCOc3ccccc3)nn2)n1` is lower in z-score: -0.00289 for the first, -0.702 for the second.

Compared with `ClCc1nnc(-c2ccccc2)o1`, `Cc1ccc(N2CN=C(c3ccccc3)NC2=S)cc1` is higher in z-score: -0.143 for the first, 0.328 for the second.

Going from `CCOC(=O)CN1C(=O)C2(OCCCO2)c2ccccc21` to `CCOc1ccccc1Nc1nnc(C)c(=O)[nH]1`, the z-score falls from -0.0349 to -0.155.

First: CN(C(=O)Nc1ccc(Cl)cc1Cl)[C@H]1c2cc(Br)ccc2OC[C@H]1CO
Second: COc1cccc2c1OC[C@@H](CO)[C@H]2N(C)C(=O)Nc1ccc(Cl)cc1Cl
The z-score of the first is lower: -0.211 for the first, 0.0803 for the second.

`CC1(C)Oc2nc3ccccc3n2/C1=C\C#N` gave a z-score of -0.233.

In the case of `CCN(CC)CCCN1C(=O)c2oc3ccccc3c(=O)c2C1c1cccs1` (stereo unspecified), the z-score is reported as 13.2 (active).
`O=C(N/N=C\c1ccc(Cl)s1)c1cccs1` was tested, and the z-score was 8.64 (active).
`O=c1cc(CN2CCOCC2)nc(C2CC2)[nH]1` was tested, and the z-score was 5.57 (active).
`COC(=O)c1ccccc1NC(=S)NC(=O)c1ccccc1` was tested, and the z-score was 13.1 (active).
`CCN(C(=O)CN1CCN(c2ccccc2O)CC1)c1c(N)n(Cc2ccccc2)c(=O)[nH]c1=O` was tested, and the z-score was 14.3 (active).
In the case of `N=c1c(C(=O)NCc2ccco2)cc2c(=O)n3ccccc3nc2n1CCc1ccccc1`, the z-score is reported as 4.11 (active).
With `c1ccc(Cc2nnc(-c3ccccc3)o2)cc1` the z-score was 10.4 (active).
With `COc1cccc2c1OC[C@@H](CO)[C@H]2N(C)C(=O)Nc1ccccc1` the z-score was 6.33 (active).
For `S=C1NC(c2ccccc2)=NCN1c1ccc(Cl)cc1`, the z-score was 3.19 (active).
In the case of `CCOc1ccccc1Nc1nnc(Cc2ccccc2Cl)c(=O)[nH]1`, the z-score is reported as 12.8 (active).
